Screening data from PubChem.
In the library only some 15% were active in any assay of this set; here they are far more common.
ALOX12 inh: Primary qHTS assay for inhibitors of human arachidonate 12S-lipoxygenase (ALOX12): Round 2 | purified 12hLO, xylenol orange hydroperoxide absorbance | 1.1% of 580,000 active | Potency, µM (titrated, usually from 108 µM), actives largely listed as inhibitors | Polyunsaturated fatty acid lipoxygenase ALOX12 (Homo sapiens), P18054
Target sequence (P18054 whole entry, looked up): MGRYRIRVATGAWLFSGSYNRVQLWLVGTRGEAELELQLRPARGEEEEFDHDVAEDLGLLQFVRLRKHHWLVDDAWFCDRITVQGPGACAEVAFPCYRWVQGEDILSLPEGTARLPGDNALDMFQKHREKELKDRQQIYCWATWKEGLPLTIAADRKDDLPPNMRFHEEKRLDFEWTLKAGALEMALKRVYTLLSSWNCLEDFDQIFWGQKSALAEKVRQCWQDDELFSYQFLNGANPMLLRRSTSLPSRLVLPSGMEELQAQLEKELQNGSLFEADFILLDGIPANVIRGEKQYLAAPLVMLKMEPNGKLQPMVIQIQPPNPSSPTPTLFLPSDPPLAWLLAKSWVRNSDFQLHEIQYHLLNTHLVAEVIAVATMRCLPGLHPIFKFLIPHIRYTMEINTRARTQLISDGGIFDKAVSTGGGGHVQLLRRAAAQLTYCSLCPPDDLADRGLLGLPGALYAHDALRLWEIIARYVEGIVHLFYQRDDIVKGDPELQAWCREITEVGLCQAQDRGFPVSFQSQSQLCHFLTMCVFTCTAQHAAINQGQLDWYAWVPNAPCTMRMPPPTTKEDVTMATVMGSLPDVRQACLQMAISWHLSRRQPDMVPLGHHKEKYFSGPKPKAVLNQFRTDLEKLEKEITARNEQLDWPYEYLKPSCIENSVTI
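Hydroperoxide product was detected by ferrous iron/xylenol orange as the 573 to 405 nm absorbance ratio. Arachidonic acid at 40 uM (final) was turned over for 30 min at room temperature by 150 nM human 12hLO, pH 7.0 Hepes buffer, after 15 min compound preincubation.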
Gal4-VP16 FLuc: VP16 counterscreen qHTS for inhibitors of ROR gamma transcriptional activity. Potency, µM (titrated, usually from 53.6 µM), usual class: inhibitors. 3.5% of 310,000 active. AID 2546, 2010. Drosophila S2 Gal4-VP16 UAS-luciferase, luminescence, 20 h;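 further: Gal4-VP16 expression switched on by copper sulfate through the metallothionein promoter; nearly all actives have a fitted effect of over 50% in size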
DT40 TDP1 no CPT: qHTS for Inhibitors of human tyrosyl-DNA phosphodiesterase 1 (TDP1): qHTS in cells in absence of CPT | DT40 Tdp1-/- hTDP1 cells, no CPT, ATP luminescence, 48 h | 15% of 420,000 active | AID 686978, 2013 | Potency, µM (titrated, usually from 46.2 µM), actives largely listed as inhibitors; further: nearly all actives have a fitted effect of over 55% in size
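Cells were dispensed at 400 per well, compounds added by pin tool, plates incubated ≥48 hr at 37 °C, then CellTiter-Glo added for 30 min at room temperature before luminescence reading. Line: DT40 Tdp1-/- complemented with hTDP1; camptothecin omitted.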
ELG1 repair inh: qHTS screen for small molecules that inhibit ELG1-dependent DNA repair in human embryonic kidney (HEK293T) cells expressing luciferase-tagged ELG1; HEK293T ELG1-luciferase reporter, luminescence, 16 h; DNA damage induced by 5-fluorouridine; Potency, µM (doses to about 46.1 µM), actives largely listed as inhibitors; 2.3% of 330,000 active; AID 504467, 2011; further: nearly all actives have a fitted effect of over 55% in size
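DMSO vehicle served as the neutral condition. Each well held 2,000 cells given 5-fluorouridine plus compound; after 16 hr at 37 °C/5% CO2, ONE-Glo was added and luciferase measured 30 min later.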
DT40 TDP1 CPT: qHTS for Inhibitors of human tyrosyl-DNA phosphodiesterase 1 (TDP1): qHTS in cells in presence of CPT; chicken DT40 Tdp1-/-;hTDP1 cells + 20 nM CPT, ATP luminescence, 48 h; AID 686979, 2013; Potency, µM (highest dose often 46.2 µM), usual class: inhibitors; 12% of 420,000 active; further: nearly all actives have a fitted effect of over 55% in size
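Chicken DT40 Tdp1-/- cells stably complemented with human TDP1 were seeded at 400 cells/well in medium containing 20 nM camptothecin, exposed to pin-transferred compounds, and grown at 37 °C for at least 48 hr. Viability was read as ATP luminescence.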
RORg inh: qHTS for inhibitors of ROR gamma transcriptional activity | 5.4% of 310,000 active | Potency, µM (doses to about 53.6 µM), most hits filed as inhibitors | Nuclear receptor ROR-gamma (Mus musculus), P51450 | Drosophila S2 Gal4-RORgamma UAS-luciferase reporter, 20 h; further: nearly all actives have a fitted effect of over 60% in size
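ROR gamma transcriptional activity was tracked as Gal4-UAS luciferase output in stably transfected Drosophila Schneider cells, with compound added 1 hr before 700 uM copper sulfate induction and a 20 hr ambient-temperature incubation.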
Hits are given with their value; ! = a repeat was not active; [ ] = dose if it differs, or a comment. The call rests on the fitted dose curve; in most records, active means well fitted curve in the direction sought with a large enough effect; inconclusive means small, poorly fitted or top-dose-only effect, or another doubt; inactive means no such curve, though single readings can be large; an effect the other way counts as inactive or inconclusive.

O=C1CSC(c2cn(-c3ccccc3)nc2-c2cc3ccccc3oc2=O)N1Cc1ccco1 (stereo not given) was read as ALOX12 inh inactive, Gal4-VP16 FLuc inactive, DT40 TDP1 no CPT inconclusive, ELG1 repair inh 16µM, DT40 TDP1 CPT inconclusive and RORg inh inactive.
Cc1ccc(/C=C/C(=O)Nc2ccc3nc(N4CCC(C)CC4)cc(C)c3c2)cc1 was read as ALOX12 inh inconclusive, DT40 TDP1 no CPT 3.7µM and DT40 TDP1 CPT 5.8µM.
`Cc1cc(C)nc(Nc2n[nH]c(-c3cccc4ccccc34)n2)n1` gave ALOX12 inh inactive, Gal4-VP16 FLuc inconclusive, DT40 TDP1 no CPT inconclusive, ELG1 repair inh inconclusive, DT40 TDP1 CPT inconclusive and RORg inh 11µM.
Screening CC(C)C[C@@H](COCc1ccc(Cl)cc1)N1CCN(C(=O)c2ccc(C(F)(F)F)cc2)CCC1=O returned ALOX12 inh inconclusive, DT40 TDP1 no CPT 20.6µM and DT40 TDP1 CPT inconclusive.
COc1ccc(CCNc2nc(C)nc3c2oc2ccccc23)cc1OC was read as ALOX12 inh inactive, Gal4-VP16 FLuc inactive, DT40 TDP1 no CPT 4.1µM, ELG1 repair inh 10µM, DT40 TDP1 CPT 3.7µM and RORg inh inactive.
COc1ccc(Cl)cc1CN(C)C(=O)c1ccc2c(c1)CCCN2S(C)(=O)=O was read as ALOX12 inh inactive.
Screening COc1ccc(-n2nc(C(=O)NCC(=O)N3CC(C)CC(C)C3)c3ccccc3c2=O)cc1 (stereo not given) returned ALOX12 inh inactive, Gal4-VP16 FLuc inactive, DT40 TDP1 no CPT inconclusive, ELG1 repair inh 13µM, DT40 TDP1 CPT inactive and RORg inh inactive.
`COc1cc(OC)cc(C(=O)Nc2ccc(Nc3ccccc3)cc2)c1` gave ALOX12 inh inactive, Gal4-VP16 FLuc inactive, DT40 TDP1 no CPT inconclusive, ELG1 repair inh inconclusive, DT40 TDP1 CPT 21µM and RORg inh inactive.
COCC(=O)NC1CCC12CCN(Cc1ccc(F)c(F)c1)CC2 (stereo not given) was read as ALOX12 inh inactive.
COc1ccc(CNCC(O)COc2cccc3c2OC(C)(C)C3)cc1 (stereo not given) was read as ALOX12 inh inactive, Gal4-VP16 FLuc 10µM, DT40 TDP1 no CPT 8.2µM, ELG1 repair inh 9.2µM, DT40 TDP1 CPT 9.2µM and RORg inh inactive.
For COCc1cc(C)n(CC(=O)Nc2cc(Cl)ccc2Cl)c(=O)c1C#N the results were ALOX12 inh inactive.
`Cc1ccc2cc(CCNC(=O)c3cccs3)c(=O)[nH]c2c1C` gave ALOX12 inh inactive, Gal4-VP16 FLuc inactive, DT40 TDP1 no CPT inconclusive, ELG1 repair inh inconclusive, DT40 TDP1 CPT 23.1µM and RORg inh inactive.
For CCC(=O)c1c(OCCC(C)C)ccc2c(C)cc(=O)oc12 the results were ALOX12 inh inactive.
CCOC(=O)c1ccccc1NC(=O)CN(c1ccccc1OC)S(=O)(=O)c1ccc(C)cc1 was read as ALOX12 inh inactive, DT40 TDP1 no CPT 12µM and DT40 TDP1 CPT inconclusive.
Screening CC1CCCC(NC(=S)NC(=O)c2cncc(Br)c2)C1C (stereo not given) returned ALOX12 inh inconclusive, Gal4-VP16 FLuc 5.6µM, DT40 TDP1 no CPT inactive, ELG1 repair inh inactive, DT40 TDP1 CPT inactive and RORg inh 2.8µM.
For O=C1CC(c2cccc([N+](=O)[O-])c2)c2c(ccc3ccccc23)N1 (stereo not given) the results were ALOX12 inh inactive, Gal4-VP16 FLuc inactive, DT40 TDP1 no CPT 8.2µM, ELG1 repair inh inconclusive, DT40 TDP1 CPT 13µM and RORg inh inactive.
Screening Fc1cccc(COc2ccc(-c3nnco3)cc2)c1 returned ALOX12 inh inactive.
Screening C/C(=N/NC(N)=S)C1=CC(C)(C)CCC1 returned ALOX12 inh 6.3µM.
Screening Cc1ccc2cc(CN(CC(C)C)S(=O)(=O)c3ccc(Cl)cc3)c(=O)[nH]c2c1 returned ALOX12 inh inactive.
For Cc1cc(N2CCN(C)CC2)nc2ccc(NC(=O)CCC(=O)N3CCN(c4ccc([N+](=O)[O-])cc4)CC3)cc12 the results were ALOX12 inh inactive, Gal4-VP16 FLuc inactive, DT40 TDP1 no CPT 18µM, ELG1 repair inh inconclusive, DT40 TDP1 CPT 26µM and RORg inh inactive.
CC(c1n[nH]c(=S)n1-c1ccc(Cl)cc1)N(C)C (stereo not given) was read as ALOX12 inh inconclusive, Gal4-VP16 FLuc inactive, DT40 TDP1 no CPT inactive, ELG1 repair inh inactive, DT40 TDP1 CPT inactive and RORg inh 12.6µM.
`COC(=O)c1ccccc1NC(=O)C1CCCN(S(=O)(=O)c2ccccc2)C1` (stereo not given) gave ALOX12 inh inactive, Gal4-VP16 FLuc inactive, DT40 TDP1 no CPT inconclusive, ELG1 repair inh inconclusive, DT40 TDP1 CPT inconclusive and RORg inh inactive.
For O=C(Cn1c(=O)c2c3c(sc2n(Cc2ccccc2)c1=O)CCCC3)NCCO the results were ALOX12 inh inactive, Gal4-VP16 FLuc inactive, DT40 TDP1 no CPT inconclusive, ELG1 repair inh inactive, DT40 TDP1 CPT inconclusive and RORg inh inactive.
Screening COc1cccc2[nH]c(C(=O)NCCCc3nnc4ccccn34)cc12 returned ALOX12 inh inactive.
For Nc1nnc(SC2CC(=O)N(c3ccccc3)C2=O)s1 (stereo not given) the results were ALOX12 inh inactive, Gal4-VP16 FLuc 10µM, DT40 TDP1 no CPT 3.26µM, ELG1 repair inh inactive, DT40 TDP1 CPT 7.31µM and RORg inh 5.01µM.
COc1ccc(-c2csc3ncnc(N4CCN(c5ccccc5[N+](=O)[O-])CC4)c23)cc1 was read as Gal4-VP16 FLuc inactive, DT40 TDP1 no CPT 18µM, ELG1 repair inh 5.2µM, DT40 TDP1 CPT inconclusive and RORg inh inactive.
`OCCOc1ccc(CNCc2ccco2)cc1` gave ALOX12 inh inactive.
`Cc1cc(-n2ccnc(NCCc3ccc(S(N)(=O)=O)cc3)c2=O)ccc1Br` gave ALOX12 inh inactive, DT40 TDP1 no CPT 26µM and DT40 TDP1 CPT inconclusive.
COC(=O)[C@@]1(Cc2ccccc2)[C@H]2C(=O)N(C)C(=O)[C@H]2[C@H]2CN=C(SCc3ccc(Cl)cc3)N21 was read as ALOX12 inh inactive, DT40 TDP1 no CPT 12µM, ELG1 repair inh inactive and DT40 TDP1 CPT 13µM.
Screening COc1ccc(-c2csc(C(C)(O)c3cccnc3)n2)cn1 (stereo not given) returned ALOX12 inh inactive, DT40 TDP1 no CPT inactive and DT40 TDP1 CPT inconclusive.
Screening CC1CCC2(CC1)NC(=O)N(CC(=O)Nc1cccc(S(=O)(=O)N3CCCCC3)c1)C2=O (stereo not given) returned ALOX12 inh inactive, DT40 TDP1 no CPT 23µM, ELG1 repair inh inactive and DT40 TDP1 CPT inconclusive.
